The results in this text go back to article PMC8384837, “Expanding the binding specificity for RNA recognition by a PUF domain”.

Experiment in all cases: yeast three-hybrid, YBZ-1, SC-Leu-His + 0.5 mM 3-AT, 4 days
What all share (conditions): tags: N-Gal4 AD-HA kept; label: inside an RPR1-promoter hybrid RNA with tandem MS2 sites; ssRNA

For one assay, the target named is PUM1 PUF domain R3-MRY (Homo sapiens, UniProt Q14671 828-1176, C935M;Q939Y). In outline: (§1)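 Sequencing with Illumina followed PCR amplification of the repeat regions from transformants grown four days on SC-Leu (input) or SC-Leu-His + 0.5 mM 3-AT (selection). The transformants were strain YBZ-1 with a LexA–MS2 coat fusion and a HIS3 reporter, carrying Pumilio-1 PUF domain libraries and matching RNA elements. The interaction score is the log change in variant frequency from input to selection, computed in log2 with a pseudocount of 1 for absent variants.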

For another assay, the target named is PUM1 PUF domain R3-RRA (Homo sapiens, UniProt Q14671 828-1176, C935R;Q939A). In outline:
as §1

The next assay has as its target PUM1 PUF domain R5-RHA (Homo sapiens, UniProt Q14671 828-1176, C1007R;R1008H;Q1011A). A digest of the protocol: as §1
In another assay the target is PUM1 PUF domain R5-LYS (Homo sapiens, UniProt Q14671 828-1176, C1007L;R1008Y;Q1011S). A digest of the protocol:
as §1

In a further assay the target is PUM1 PUF domain R5-GVQ (Homo sapiens, UniProt Q14671 828-1176, C1007G;R1008V). In outline: as §1
Another assay addresses PUM1 PUF domain R5-RRH (Homo sapiens, UniProt Q14671 828-1176, C1007R;Q1011H). A digest of the protocol:
as §1

Another assay concerns the target PUM1 PUF domain R3-APD (Homo sapiens, UniProt Q14671 828-1176, C935A;R936P;Q939D). In outline:
as §1

For a further assay, the target named is PUM1 PUF domain R8-RWW (Homo sapiens, UniProt Q14671 828-1176, N1122R;Y1123W;Q1126W). A digest of the protocol:
as §1

The target of a further assay is PUM1 PUF domain R4-APC (Homo sapiens, UniProt Q14671 828-1176, N971A;H972P;Q975C). In outline:
as §1

Another assay addresses PUM1 PUF domain R4-CRG (Homo sapiens, UniProt Q14671 828-1176, N971C;H972R;Q975G). A digest of the protocol: as §1
In the next assay the target is PUM1 PUF domain R4-DWS (Homo sapiens, UniProt Q14671 828-1176, N971D;H972W;Q975S). In outline:
as §1

The target of another assay is PUM1 PUF domain R4-VGY (Homo sapiens, UniProt Q14671 828-1176, N971V;H972G;Q975Y). A digest of the protocol: as §1
Another assay concerns the target PUM1 PUF domain R8-QFC (Homo sapiens, UniProt Q14671 828-1176, N1122Q;Y1123F;Q1126C). A digest of the protocol: as §1
In another assay the target is PUM1 PUF domain R3-QCD (Homo sapiens, UniProt Q14671 828-1176, C935Q;R936C;Q939D). A digest of the protocol: as §1
A further assay deals with PUM1 PUF domain R3-IWD (Homo sapiens, UniProt Q14671 828-1176, C935I;R936W;Q939D). A digest of the protocol: as §1
The target of another assay is PUM1 PUF domain R4-DHQ (Homo sapiens, UniProt Q14671 828-1176, N971D). In outline: as §1
A further assay concerns the target PUM1 PUF domain R4-HNL (Homo sapiens, UniProt Q14671 828-1176, N971H;H972N;Q975L). In outline: as §1
In the next assay the target is PUM1 PUF domain R5-ESE (Homo sapiens, UniProt Q14671 828-1176, C1007E;R1008S;Q1011E). In outline:
as §1

Another assay has as its target PUM1 PUF domain R1-GYR (Homo sapiens, UniProt Q14671 828-1176, S863G;R864Y;Q867R). In outline: as §1
The target of the next assay is PUM1 PUF domain R1-KYQ (Homo sapiens, UniProt Q14671 828-1176, S863K;R864Y). A digest of the protocol: as §1
PUM1 PUF domain R1-KYQ, sequence (Q14671 828-1176 S863K/R864Y): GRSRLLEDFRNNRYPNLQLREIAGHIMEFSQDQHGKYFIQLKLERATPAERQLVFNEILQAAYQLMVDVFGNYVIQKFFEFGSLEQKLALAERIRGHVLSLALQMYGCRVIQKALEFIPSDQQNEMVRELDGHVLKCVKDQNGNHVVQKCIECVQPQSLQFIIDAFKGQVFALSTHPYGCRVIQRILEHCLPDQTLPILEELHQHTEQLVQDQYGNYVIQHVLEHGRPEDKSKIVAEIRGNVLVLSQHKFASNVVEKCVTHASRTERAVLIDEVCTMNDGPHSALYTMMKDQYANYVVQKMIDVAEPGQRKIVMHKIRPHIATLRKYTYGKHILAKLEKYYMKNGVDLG

PUM1 PUF domain R4-APC, sequence (Q14671 828-1176 N971A/H972P/Q975C): as the sequence (Q14671 828-1176 S863K/R864Y) above, with K36S, Y37R, N144A, H145P, Q148C counted along it
PUM1 PUF domain R5-RRH, sequence (Q14671 828-1176 C1007R/Q1011H): as the sequence (Q14671 828-1176 S863K/R864Y) above, with K36S, Y37R, C180R, Q184H counted along it
PUM1 PUF domain R4-DWS, sequence (Q14671 828-1176 N971D/H972W/Q975S): as the sequence (Q14671 828-1176 S863K/R864Y) above, with K36S, Y37R, N144D, H145W, Q148S counted along it
PUM1 PUF domain R5-RHA, sequence (Q14671 828-1176 C1007R/R1008H/Q1011A): as the sequence (Q14671 828-1176 S863K/R864Y) above, with K36S, Y37R, C180R, R181H, Q184A counted along it
PUM1 PUF domain R4-DHQ, sequence (Q14671 828-1176 N971D): as the sequence (Q14671 828-1176 S863K/R864Y) above, with K36S, Y37R, N144D counted along it
PUM1 PUF domain R8-RWW, sequence (Q14671 828-1176 N1122R/Y1123W/Q1126W): as the sequence (Q14671 828-1176 S863K/R864Y) above, with K36S, Y37R, N295R, Y296W, Q299W counted along it
PUM1 PUF domain R5-LYS, sequence (Q14671 828-1176 C1007L/R1008Y/Q1011S): as the sequence (Q14671 828-1176 S863K/R864Y) above, with K36S, Y37R, C180L, R181Y, Q184S counted along it
PUM1 PUF domain R5-GVQ, sequence (Q14671 828-1176 C1007G/R1008V): as the sequence (Q14671 828-1176 S863K/R864Y) above, with K36S, Y37R, C180G, R181V counted along it
PUM1 PUF domain R3-APD, sequence (Q14671 828-1176 C935A/R936P/Q939D): as the sequence (Q14671 828-1176 S863K/R864Y) above, with K36S, Y37R, C108A, R109P, Q112D counted along it
PUM1 PUF domain R4-CRG, sequence (Q14671 828-1176 N971C/H972R/Q975G): as the sequence (Q14671 828-1176 S863K/R864Y) above, with K36S, Y37R, N144C, H145R, Q148G counted along it
PUM1 PUF domain R3-MRY, sequence (Q14671 828-1176 C935M/Q939Y): as the sequence (Q14671 828-1176 S863K/R864Y) above, with K36S, Y37R, C108M, Q112Y counted along it
PUM1 PUF domain R4-HNL, sequence (Q14671 828-1176 N971H/H972N/Q975L): as the sequence (Q14671 828-1176 S863K/R864Y) above, with K36S, Y37R, N144H, H145N, Q148L counted along it
PUM1 PUF domain R1-GYR, sequence (Q14671 828-1176 S863G/R864Y/Q867R): as the sequence (Q14671 828-1176 S863K/R864Y) above, with K36G, Q40R counted along it
PUM1 PUF domain R5-ESE, sequence (Q14671 828-1176 C1007E/R1008S/Q1011E): as the sequence (Q14671 828-1176 S863K/R864Y) above, with K36S, Y37R, C180E, R181S, Q184E counted along it
PUM1 PUF domain R3-IWD, sequence (Q14671 828-1176 C935I/R936W/Q939D): as the sequence (Q14671 828-1176 S863K/R864Y) above, with K36S, Y37R, C108I, R109W, Q112D counted along it
PUM1 PUF domain R4-VGY, sequence (Q14671 828-1176 N971V/H972G/Q975Y): as the sequence (Q14671 828-1176 S863K/R864Y) above, with K36S, Y37R, N144V, H145G, Q148Y counted along it
PUM1 PUF domain R3-QCD, sequence (Q14671 828-1176 C935Q/R936C/Q939D): as the sequence (Q14671 828-1176 S863K/R864Y) above, with K36S, Y37R, C108Q, R109C, Q112D counted along it
PUM1 PUF domain R8-QFC, sequence (Q14671 828-1176 N1122Q/Y1123F/Q1126C): as the sequence (Q14671 828-1176 S863K/R864Y) above, with K36S, Y37R, N295Q, Y296F, Q299C counted along it
PUM1 PUF domain R3-RRA, sequence (Q14671 828-1176 C935R/Q939A): as the sequence (Q14671 828-1176 S863K/R864Y) above, with K36S, Y37R, C108R, Q112A counted along it

Turning to “GGCUAGAACUAGUGGAUCCCCCGGCGCCCGGCGGCUCGAGCCCGGGUAAGUGUAAUUAGUCUGCAUGCCGCCGGGCGCCAUGCCUGCAGGUCGACUCUAGAAAACAUG”, the binding signal was 1.32 log2 enrichment (interaction score) with PUM1 PUF domain R3-MRY and 3.19 log2 enrichment (interaction score) with PUM1 PUF domain R3-RRA.
As to “GGCUAGAACUAGUGGAUCCCCCGGCGCCCGGCGGCUCGAGCCCGGGUAAGUGUUAAUAGUCUGCAUGCCGCCGGGCGCCAUGCCUGCAGGUCGACUCUAGAAAACAUG”, the figures for the binding signal in the assay with PUM1 PUF domain R5-RHA, with PUM1 PUF domain R5-LYS and in the assay with PUM1 PUF domain R5-GVQ were 5.76 log2 enrichment (interaction score), 3.82 log2 enrichment (interaction score) and 2.71 log2 enrichment (interaction score), respectively.
Regarding “GGCUAGAACUAGUGGAUCCCCCGGCGCCCGGCGGCUCGAGCCCGGGUAAGUGUAAAUAGUCUGCAUGCCGCCGGGCGCCAUGCCUGCAGGUCGACUCUAGAAAACAUG”, the binding signal with PUM1 PUF domain R5-RRH was 1.96 log2 enrichment (interaction score); with PUM1 PUF domain R3-APD, 4.44 log2 enrichment (interaction score); in the assay with PUM1 PUF domain R8-RWW, 4.93 log2 enrichment (interaction score); with PUM1 PUF domain R4-APC it was 4.14 log2 enrichment (interaction score); with PUM1 PUF domain R5-RHA, 2.93 log2 enrichment (interaction score); in the assay with PUM1 PUF domain R4-CRG it was 4.02 log2 enrichment (interaction score). In addition, the binding signal with PUM1 PUF domain R4-DWS is 2.39 log2 enrichment (interaction score); with PUM1 PUF domain R5-LYS, 3.11 log2 enrichment (interaction score); with PUM1 PUF domain R4-VGY it was 2.38 log2 enrichment (interaction score).
“GGCUAGAACUAGUGGAUCCCCCGGCGCCCGGCGGCUCGAGCCCGGGUAAGCGUAAAUAGUCUGCAUGCCGCCGGGCGCCAUGCCUGCAGGUCGACUCUAGAAAACAUG”: the binding signal in the assay with PUM1 PUF domain R8-RWW is 5.89 log2 enrichment (interaction score); in the assay with PUM1 PUF domain R8-QFC it was 3.87 log2 enrichment (interaction score).
“GGCUAGAACUAGUGGAUCCCCCGGCGCCCGGCGGCUCGAGCCCGGGUAAGUGUAAGUAGUCUGCAUGCCGCCGGGCGCCAUGCCUGCAGGUCGACUCUAGAAAACAUG”: the binding signal with PUM1 PUF domain R3-MRY was 4.3 log2 enrichment (interaction score); in the assay with PUM1 PUF domain R3-QCD, 3.09 log2 enrichment (interaction score); with PUM1 PUF domain R3-APD, 6.54 log2 enrichment (interaction score); in the assay with PUM1 PUF domain R3-IWD, 4.83 log2 enrichment (interaction score).
With “GGCUAGAACUAGUGGAUCCCCCGGCGCCCGGCGGCUCGAGCCCGGGUAAGUGUAUAUAGUCUGCAUGCCGCCGGGCGCCAUGCCUGCAGGUCGACUCUAGAAAACAUG”, the binding signal in the assay with PUM1 PUF domain R4-APC is 3.17 log2 enrichment (interaction score); in the assay with PUM1 PUF domain R4-DHQ, 5.32 log2 enrichment (interaction score); with PUM1 PUF domain R4-CRG, 1.29 log2 enrichment (interaction score); with PUM1 PUF domain R4-HNL, 3.45 log2 enrichment (interaction score); with PUM1 PUF domain R4-DWS, 5.96 log2 enrichment (interaction score).
For the sequence “GGCUAGAACUAGUGGAUCCCCCGGCGCCCGGCGGCUCGAGCCCGGGUAAGUGUCAAUAGUCUGCAUGCCGCCGGGCGCCAUGCCUGCAGGUCGACUCUAGAAAACAUG”, the binding signal in the assay with PUM1 PUF domain R5-RRH was 5.57 log2 enrichment (interaction score); with PUM1 PUF domain R5-RHA, 5.53 log2 enrichment (interaction score).
With “GGCUAGAACUAGUGGAUCCCCCGGCGCCCGGCGGCUCGAGCCCGGGUAAGUGUACAUAGUCUGCAUGCCGCCGGGCGCCAUGCCUGCAGGUCGACUCUAGAAAACAUG”, the binding signal with PUM1 PUF domain R4-APC was 1.88 log2 enrichment (interaction score); with PUM1 PUF domain R4-DHQ, 2.4 log2 enrichment (interaction score); with PUM1 PUF domain R4-HNL, 2.04 log2 enrichment (interaction score); in the assay with PUM1 PUF domain R4-DWS, 2.51 log2 enrichment (interaction score).
Regarding “GGCUAGAACUAGUGGAUCCCCCGGCGCCCGGCGGCUCGAGCCCGGGUAAGUGUGAAUAGUCUGCAUGCCGCCGGGCGCCAUGCCUGCAGGUCGACUCUAGAAAACAUG”, the binding signal in the assay with PUM1 PUF domain R5-RRH was 1.47 log2 enrichment (interaction score); with PUM1 PUF domain R5-GVQ, 2.24 log2 enrichment (interaction score); in the assay with PUM1 PUF domain R5-ESE, 2.77 log2 enrichment (interaction score).
On to “GGCUAGAACUAGUGGAUCCCCCGGCGCCCGGCGGCUCGAGCCCGGGUAAGUGUAAAUCGUCUGCAUGCCGCCGGGCGCCAUGCCUGCAGGUCGACUCUAGAAAACAUG”, for which the binding signal is 4.99 log2 enrichment (interaction score) with PUM1 PUF domain R1-GYR and 4.96 log2 enrichment (interaction score) with PUM1 PUF domain R1-KYQ.
“GGCUAGAACUAGUGGAUCCCCCGGCGCCCGGCGGCUCGAGCCCGGGUAAGUGUAAAUUGUCUGCAUGCCGCCGGGCGCCAUGCCUGCAGGUCGACUCUAGAAAACAUG”: the binding signal with PUM1 PUF domain R1-GYR was 2.71 log2 enrichment (interaction score).
